Measured values taken from PubChem BioAssay (NCI).
This is part of a sample that, as a whole, favours compounds with a hit. Of some 83,000 tested, about 20% had one in any assay.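 For each line, cells grew in 96-well plates with the test compound present at a single concentration for 48 hours.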 Calls of active or inactive are those of the source. How the source made its calls: active means growth percent below 10; inactive means the rest.

Columns and labels:
Experiment in all cases: NCI-60 one-dose screen, 48 h (100 = growth as untreated, 0 = no growth, -100 = all killed)
Conditions in all cases: 10 µM
SR leukemia = test system: SR leukemia
RPMI-8226 leukemia = test system: RPMI-8226 leukemia
OVCAR-8 ovarian = test system: OVCAR-8 ovarian
OVCAR-5 ovarian = test system: OVCAR-5 ovarian
OVCAR-4 ovarian = test system: OVCAR-4 ovarian
IGROV1 ovarian = test system: IGROV1 ovarian
OVCAR-3 ovarian = test system: OVCAR-3 ovarian
HS 578T breast = test system: HS 578T breast
NCI/ADR-RES ovarian = test system: NCI/ADR-RES ovarian
SK-OV-3 ovarian = test system: SK-OV-3 ovarian

Measured: growth

CCCC(C)c1ccc(OCCCCCCN2CCNCC2)cc1 (configuration not stated)
active: SR leukemia -24.7% | RPMI-8226 leukemia -9.35%
inactive: OVCAR-8 ovarian 36.8% | OVCAR-5 ovarian 80.8% | OVCAR-4 ovarian 62.2% | IGROV1 ovarian 64.7% | OVCAR-3 ovarian 62.6% | HS 578T breast 68.1% | NCI/ADR-RES ovarian 54.3%

O=C(NNC(=O)c1ccncc1)Nc1ccc([N+](=O)[O-])cc1
inactive: SR leukemia 91.9% | RPMI-8226 leukemia 102% | OVCAR-8 ovarian 105% | OVCAR-5 ovarian 108% | OVCAR-4 ovarian 108% | IGROV1 ovarian 120% | OVCAR-3 ovarian 103% | HS 578T breast 107% | NCI/ADR-RES ovarian 96.4%

COc1cc(C2C=C(c3ccc(Cl)cc3)N=C3SC(C)=CN32)cc(OC)c1OC (configuration not stated)
inactive: RPMI-8226 leukemia 47.5% | OVCAR-8 ovarian 93.6% | OVCAR-5 ovarian 85.2% | OVCAR-4 ovarian 77.4% | IGROV1 ovarian 96.6% | HS 578T breast 101% | NCI/ADR-RES ovarian 97.6%
active: SR leukemia 9.45%

c1ccc(C2CCCCC2)c(OCCCCCN2CCNCC2)c1
active: SR leukemia -32.9% | RPMI-8226 leukemia -14.6%
inactive: OVCAR-8 ovarian 83.2% | OVCAR-5 ovarian 93.8% | OVCAR-4 ovarian 68.5% | IGROV1 ovarian 56.7% | OVCAR-3 ovarian 76.9% | HS 578T breast 76% | NCI/ADR-RES ovarian 70%

CCCCNC(=O)Oc1ccc(/C(=C(\C)c2ccc(OC)cc2)c2ccc(OCCN3CCCCC3)cc2)cc1
inactive: RPMI-8226 leukemia 29% | OVCAR-5 ovarian 74.9% | OVCAR-4 ovarian 64.8% | SK-OV-3 ovarian 66.7% | IGROV1 ovarian 64.7% | OVCAR-3 ovarian 73.6% | HS 578T breast 48.5% | NCI/ADR-RES ovarian 68.2%
active: SR leukemia -22.9%

CCN(CC)CC(O)CNc1ccnc2cc(Cl)c(Cl)cc12 (configuration not stated)
inactive: SR leukemia 28.4% | RPMI-8226 leukemia 90.3% | OVCAR-8 ovarian 84.3% | OVCAR-4 ovarian 85.9% | SK-OV-3 ovarian 106% | IGROV1 ovarian 91.1% | OVCAR-3 ovarian 92.5% | HS 578T breast 103% | NCI/ADR-RES ovarian 87.1%

N=C(N)c1ccc(-c2ccc(-c3ccccc3)s2)cc1F
active: SR leukemia -11.6% | RPMI-8226 leukemia -60.2% | OVCAR-8 ovarian -32.9% | OVCAR-5 ovarian -96.8% | OVCAR-4 ovarian -57.2% | IGROV1 ovarian -51.2% | OVCAR-3 ovarian -94.6% | HS 578T breast -41.6% | NCI/ADR-RES ovarian -50.8%

CCNC1(NC#N)CCCCC1
inactive: SR leukemia 103% | RPMI-8226 leukemia 101% | OVCAR-8 ovarian 84.4% | OVCAR-5 ovarian 116% | OVCAR-4 ovarian 113% | IGROV1 ovarian 115% | HS 578T breast 103% | NCI/ADR-RES ovarian 101%

Nc1c(C(=O)Nc2ccccc2F)sc2nc3c(cc12)C(=O)CCC3
inactive: SR leukemia 36.7% | RPMI-8226 leukemia 52% | OVCAR-8 ovarian 58.6% | OVCAR-5 ovarian 71.1% | SK-OV-3 ovarian 13.6% | OVCAR-3 ovarian 16.8% | HS 578T breast 37.2%
active: NCI/ADR-RES ovarian -4.39%

CC(Oc1ccc(Cl)cc1)c1ccccc1 (configuration not stated)
inactive: SR leukemia 99.1% | RPMI-8226 leukemia 101% | OVCAR-8 ovarian 110% | OVCAR-5 ovarian 103% | OVCAR-4 ovarian 103% | IGROV1 ovarian 96% | OVCAR-3 ovarian 107% | HS 578T breast 104% | NCI/ADR-RES ovarian 103%

COc1c(C)c(C)c(OC)c2c1[nH]c(=O)c1c3cccnc3cn21
inactive: SR leukemia 94.8% | RPMI-8226 leukemia 108% | OVCAR-8 ovarian 111% | OVCAR-5 ovarian 122% | SK-OV-3 ovarian 103% | OVCAR-3 ovarian 104% | HS 578T breast 99.5% | NCI/ADR-RES ovarian 110%

Cc1cc(/C=C2\SC(=Nc3ccccc3)N(C3CCCC3)C2=O)c(C)n1-c1ccc(Cl)cc1
active: SR leukemia -36.8% | RPMI-8226 leukemia -43.3% | OVCAR-8 ovarian -38% | OVCAR-5 ovarian -24.9% | OVCAR-4 ovarian -35.3% | IGROV1 ovarian -48.6% | OVCAR-3 ovarian -85.1% | HS 578T breast -12.8% | NCI/ADR-RES ovarian 0.0476%

CCCCCCCCCCCCCC[n+]1ccccc1
inactive: NCI/ADR-RES ovarian 73.3%
active: SR leukemia -22.6% | RPMI-8226 leukemia -57% | OVCAR-8 ovarian -68.7% | OVCAR-5 ovarian 5.24% | OVCAR-4 ovarian -6.58% | IGROV1 ovarian -60.4% | HS 578T breast -12.6%

CCCCCc1cc[n+](CC(=O)c2ccc(Cl)cc2)cc1
inactive: SR leukemia 86% | OVCAR-8 ovarian 98.8% | OVCAR-5 ovarian 71.4% | OVCAR-4 ovarian 96.3% | SK-OV-3 ovarian 99.1% | IGROV1 ovarian 86.5% | OVCAR-3 ovarian 59.8% | HS 578T breast 95.9% | NCI/ADR-RES ovarian 99.7%

CCOC(=O)Nc1ccc2c(c1)C(=O)N(CCOC)c1ccccc1O2
active: OVCAR-3 ovarian 8.46%
inactive: SR leukemia 17.5% | RPMI-8226 leukemia 22.2% | OVCAR-8 ovarian 52.8% | OVCAR-5 ovarian 87.9% | OVCAR-4 ovarian 62.1% | IGROV1 ovarian 57.8% | HS 578T breast 44.4% | NCI/ADR-RES ovarian 24.1%

Oc1ccc(Cn2cc3c(c2-c2ccccc2)CCc2cnoc2-3)cc1
inactive: SR leukemia 76.8% | RPMI-8226 leukemia 82.1% | OVCAR-8 ovarian 100% | OVCAR-5 ovarian 105% | OVCAR-4 ovarian 95.8% | IGROV1 ovarian 120% | HS 578T breast 106% | NCI/ADR-RES ovarian 86.2%

COc1cc(-c2nc3ccc(C)cc3[nH]2)ccc1OCc1nnc(-c2ccc(CC(C)C)cc2)o1
inactive: RPMI-8226 leukemia 68.9% | OVCAR-8 ovarian 97.8% | OVCAR-5 ovarian 102% | OVCAR-4 ovarian 91.2% | IGROV1 ovarian 91.4% | OVCAR-3 ovarian 101% | HS 578T breast 84% | NCI/ADR-RES ovarian 96%
active: SR leukemia -2.79%

CC(C)(C)CC(C)(C)c1ccc(O)c(Cc2ccc(Cl)cc2Cl)c1
active: SR leukemia -57.5% | RPMI-8226 leukemia -10.7% | OVCAR-8 ovarian -43.4% | OVCAR-4 ovarian -86.5% | SK-OV-3 ovarian -86.6% | IGROV1 ovarian -82.8% | OVCAR-3 ovarian -93.7% | HS 578T breast -23% | NCI/ADR-RES ovarian -81.1%

COc1ccc(-c2csc(NC(=O)CO[N+](=O)[O-])n2)cc1
inactive: SR leukemia 96.1% | RPMI-8226 leukemia 106% | OVCAR-8 ovarian 96.1% | OVCAR-5 ovarian 113% | OVCAR-4 ovarian 103% | IGROV1 ovarian 97.9% | OVCAR-3 ovarian 101% | HS 578T breast 104% | NCI/ADR-RES ovarian 99.6%

COc1cc(CSc2nc3ccc(Cl)cc3c(=O)n2-c2ccccc2)cc(OC)c1OC
inactive: SR leukemia 45.6% | RPMI-8226 leukemia 105% | OVCAR-8 ovarian 84.3% | OVCAR-5 ovarian 84.7% | OVCAR-4 ovarian 81.7% | IGROV1 ovarian 72.5% | OVCAR-3 ovarian 77.8% | HS 578T breast 90.3% | NCI/ADR-RES ovarian 75.5%

O=c1[nH]c(=O)n(C2C[C@@H](O)[C@@H](CO)O2)cc1F (some centres not stated)
inactive: SR leukemia 25.9% | RPMI-8226 leukemia 59.2% | OVCAR-8 ovarian 30.2% | OVCAR-4 ovarian 39% | SK-OV-3 ovarian 43.6% | IGROV1 ovarian 43.1% | OVCAR-3 ovarian 30.5% | HS 578T breast 60.8% | NCI/ADR-RES ovarian 29.6%

Cc1cc(C(C)(C)CC(C)(C)C)ccc1OCCOCC[N+](C)(C)Cc1ccccc1
active: SR leukemia -62.5% | RPMI-8226 leukemia -20% | OVCAR-4 ovarian 2.92% | IGROV1 ovarian -76.8% | HS 578T breast -9.66%
inactive: OVCAR-8 ovarian 18.7% | SK-OV-3 ovarian 11% | OVCAR-3 ovarian 12.9% | NCI/ADR-RES ovarian 103%

O=C(NCc1cn(Cc2cccc(Oc3ccccc3)c2)nn1)c1cccnc1Nc1ccccc1
inactive: SR leukemia 16.3% | RPMI-8226 leukemia 52.7% | OVCAR-8 ovarian 62.6% | OVCAR-5 ovarian 89.1% | OVCAR-4 ovarian 74.9% | IGROV1 ovarian 94.1% | OVCAR-3 ovarian 42.1% | HS 578T breast 54.7% | NCI/ADR-RES ovarian 23.6%

COc1cc(-c2c(C#N)c(N)n3c(nc4ccccc43)c2C#N)cc(Br)c1OC
inactive: RPMI-8226 leukemia 35.8% | OVCAR-8 ovarian 36.4% | OVCAR-5 ovarian 68.9% | IGROV1 ovarian 83.5% | HS 578T breast 19.7% | NCI/ADR-RES ovarian 78.1%
active: SR leukemia -1.43% | OVCAR-4 ovarian -2.8% | OVCAR-3 ovarian -36.6%

O=C(COc1ccc(-c2nc3ccccc3[nH]2)cc1)N=Nc1c(O)[nH]c2ccccc12
active: SR leukemia 1.13%
inactive: RPMI-8226 leukemia 71.5% | OVCAR-8 ovarian 78.4% | OVCAR-5 ovarian 116% | OVCAR-4 ovarian 15.5% | IGROV1 ovarian 99.5% | OVCAR-3 ovarian 62.5% | HS 578T breast 103% | NCI/ADR-RES ovarian 108%

O=C(CCCC(=O)N/N=C/c1cc(Cl)ccc1O)N/N=C\c1cc(Cl)ccc1O
inactive: OVCAR-8 ovarian 20.3% | OVCAR-5 ovarian 67.4% | OVCAR-4 ovarian 22.1% | SK-OV-3 ovarian 13.9% | IGROV1 ovarian 31.2% | OVCAR-3 ovarian 35.5% | HS 578T breast 68.4% | NCI/ADR-RES ovarian 14.1%
active: SR leukemia 1.74%

CCOC(=O)c1ccc(N(C=O)CCC(=O)CCl)cc1
inactive: OVCAR-4 ovarian 18.8% | SK-OV-3 ovarian 30.7% | HS 578T breast 33.2% | NCI/ADR-RES ovarian 21.4%
active: SR leukemia 5.14% | OVCAR-8 ovarian 3.69% | OVCAR-5 ovarian 4.98% | IGROV1 ovarian 2.75% | OVCAR-3 ovarian -5.41%

CC(C)CCN(CCCNc1c2c(nc3cc(Cl)ccc13)CCCC2)CCC(C)C
active: SR leukemia 7.94%
inactive: OVCAR-8 ovarian 79.4% | OVCAR-4 ovarian 50.8% | SK-OV-3 ovarian 93.2% | IGROV1 ovarian 50.2% | OVCAR-3 ovarian 81.6% | HS 578T breast 76.1% | NCI/ADR-RES ovarian 74.3%

COC(=O)c1ccc(Cn2ccc(=O)[nH]c2=O)cc1
inactive: SR leukemia 94.1% | OVCAR-8 ovarian 115% | OVCAR-5 ovarian 104% | OVCAR-4 ovarian 109% | SK-OV-3 ovarian 116% | IGROV1 ovarian 114% | OVCAR-3 ovarian 130% | HS 578T breast 121% | NCI/ADR-RES ovarian 110%

COc1ccc(C2C=C(c3ccc(Cl)cc3)N=C3SC=CN32)c(Br)c1 (configuration not stated)
inactive: SR leukemia 59.2% | OVCAR-8 ovarian 67.3% | OVCAR-5 ovarian 98.2% | OVCAR-4 ovarian 80.9% | SK-OV-3 ovarian 117% | IGROV1 ovarian 98.1% | OVCAR-3 ovarian 60.5% | HS 578T breast 94.8% | NCI/ADR-RES ovarian 89.9%

COc1ccc(CSc2nc3cc(OC)c(OC)cc3c(=O)n2-c2ccc(OC)cc2OC)cc1
inactive: SR leukemia 59.5% | OVCAR-8 ovarian 89.2% | OVCAR-5 ovarian 102% | OVCAR-4 ovarian 83.2% | SK-OV-3 ovarian 114% | IGROV1 ovarian 86.1% | OVCAR-3 ovarian 92.1% | HS 578T breast 86.7% | NCI/ADR-RES ovarian 79.5%
